Records with an inconclusive call do not appear. Activity calls are given as the source filed them. Unless noted, the call rests on the fitted dose curve; in most records, active means well fitted curve in the direction sought with a large enough effect in the repeat runs; inconclusive means weak or mixed curves; inactive means no such curve, though single readings can be large; an effect the other way counts as inactive or inconclusive.
How the values were obtained:
[1] = qHTS assay to identify small molecule agonists of the hypoxia (HIF-1) signaling pathway - cell viability counter screen (AID 1224844; calls by dose curve; further: nearly all actives have a fitted effect of over 50% in size)
How it was run: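 Multiplexed with the HRE beta-lactamase assay, this viability read used CellTiter-Glo luminescence (30 min, RT) on HRE-bla ME-180 cells treated 17 hrs with compounds in 0.5% dialyzed FBS medium.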

[2] = qHTS assay to identify small molecule agonists of H2AX (AID 1224845; active means well fitted activation curve with a large enough effect in the signal ratio in the repeat runs, not every such curve was filed as active; the % refers to the signal ratio)
How it was run: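 Wild-type CHO-K1 cells, plated overnight, exposed 3hr at 37C to 15 concentrations (0.76% DMSO final). Lysed, then HTRF anti-pH2AX (S139) cryptate and anti-H2AX-d2 antibodies, 24 hr room temperature; 665/620 nm emission read.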

[3] = qHTS assay to identify small molecule agonists of the hypoxia (HIF-1) signaling pathway (AID 1224846; active means well fitted activation curve with a large enough effect in the signal ratio in the repeat runs, not every such curve was filed as active; the % refers to the signal ratio)
How it was run: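 Hypoxia-pathway activation was scored as increased beta-lactamase from an HRE-controlled reporter in ME-180 cells; plated at 2,000 cells per well with 0.5% dialyzed FBS, they were exposed 17 hrs to compounds and then given CCF4-AM.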

[4] = qHTS assay to identify small molecule agonists of H2AX - cell viability counter screen (AID 1224847; calls by dose curve; further: top concentration of the series differs between compounds; nearly all actives have a fitted effect of over 30% in size)
How it was run: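 CHO-K1 wt, 1000 cells/well, o/n 37C; cpds 15 conc, 3 h 37C, 0.76% DMSO; CellTiter-Glo, 30 min RT, luminescence.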

[5] = qHTS assay to identify small molecule antagonists of the estrogen related receptor (ERR) signaling pathway from Tox21 library (AID 1224848); further: nearly all actives have a fitted effect of over 50% in size
How it was run: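 ERR reporter cell line (from NTP) seeded 2,000 cells/well, rested 6 h at 37 C/5% CO2, then pin-dosed with compounds in DMSO. After 18 h at 37 C, ONE-Glo added; luminescence read after 30 min at room temperature.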

[6] = qHTS assay to identify small molecule agonists of the estrogen related receptor (ERR) signaling pathway from Tox21 library (AID 1224849; calls by dose curve; further: nearly all actives have a fitted effect of over 15% in size); settings: ERR reporter cell line, ONE-Glo luciferase, 18 h; at 92.4 µM (top of the series) unless noted
How it was run: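 Six hours post-seeding at 37 C/5% CO2, ERR cells receive DMSO-solubilised compounds; after 18 h at 37 C, ONE-Glo reagent is applied and luminescence recorded.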

[7] = qHTS RealTime-Glo MT Cell Viability Assay in HepG2 cells - 24 hour (AID 1224867); further: nearly all actives have a fitted effect of over 50% in size
How it was run: (§1)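 HepG2 suspension premixed with RealTime-Glo reagents is plated at 600 cells per well and left 5 h at 37 C/5% CO2. Compounds in DMSO then go in, and bioluminescence reflecting viable cell number is recorded over 40 h.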

[8] = qHTS RealTime-Glo MT Cell Viability Assay in HEK293 cells - 32 hour (AID 1224868); further: top concentration of the series differs between compounds; nearly all actives have a fitted effect of over 50% in size
How it was run: (§2)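 Reads taken at 0, 8, 16, 24, 32 and 40 h from the same wells. HEK293 cells (600/well) carried RealTime-Glo reagents from seeding, with compound added after a 5 h settle at 37 C.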

[9] = A CellTox Green Cytotoxicity Assay to monitor cytotoxicity in HEK293 cells - 0 hour (AID 1224869); further: nearly all actives have a fitted effect of over 50% in size
How it was run: (§3)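 Seeding of HEK293 cells together with cytotoxicity dye preceded a 5 h incubation at 37 C/5% CO2. Test compounds in DMSO were then added and fluorescence monitored across 40 h.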

[10] = qHTS RealTime-Glo MT Cell Viability Assay in HepG2 cells - 40 hour (AID 1224870); further: nearly all actives have a fitted effect of over 50% in size
How it was run: (§4)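 HepG2 cells (600/well) mixed with RealTime-Glo MT reagent, settled 5 h at 37 C/5% CO2 before compound addition. Nonlytic NanoLuc luminescence from viable-cell prosubstrate reduction read repeatedly during 40 h treatment at 37 C.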

[11] = A CellTox Green Cytotoxicity Assay to monitor cytotoxicity in HEK293 cells - 40 hour (AID 1224871); further: nearly all actives have a fitted effect of over 45% in size
How it was run: as §3

[12] = qHTS RealTime-Glo MT Cell Viability Assay in HEK293 cells - 16 hour (AID 1224872)
How it was run: as §2

[13] = qHTS RealTime-Glo MT Cell Viability Assay in HepG2 cells - 8 hour (AID 1224873); further: nearly all actives have a fitted effect of over 55% in size
How it was run: as §4

[14] = qHTS RealTime-Glo MT Cell Viability Assay in HEK293 cells - 40 hour (AID 1224874); settings: RealTime-Glo luminescence; max response: stronger effect = lower value; further: nearly all actives have a fitted effect of over 50% in size
How it was run: (§5)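 Tox21 screen in HEK293 using RealTime-Glo MT chemistry, with cells and reagent co-dispensed. Luminescence proportional to viable cell number was captured at intervals during 40 h compound exposure at 37 C.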

[15] = A CellTox Green Cytotoxicity Assay to monitor cytotoxicity in HEK293 cells - 24 hour (AID 1224875); further: nearly all actives have a fitted effect of over 45% in size
How it was run: as §3

[16] = A CellTox Green Cytotoxicity Assay to monitor cytotoxicity in HepG2 cells - 16 hour (AID 1224876); further: nearly all actives have a fitted effect of over 45% in size
How it was run: (§6)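 Nonlytic assay: viable cells exclude the dye, so fluorescence scales with cell death. HepG2 at 600 cells/well, compounds added after 5 h, signal read across 40 h.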

[17] = qHTS RealTime-Glo MT Cell Viability Assay in HepG2 cells - 32 hour (AID 1224877); further: nearly all actives have a fitted effect of over 55% in size
How it was run: as §1

[18] = A CellTox Green Cytotoxicity Assay to monitor cytotoxicity in HepG2 cells - 24 hour (AID 1224878); further: nearly all actives have a fitted effect of over 45% in size
How it was run: as §6

[19] = A CellTox Green Cytotoxicity Assay to monitor cytotoxicity in HepG2 cells - 40 hour (AID 1224879); further: nearly all actives have a fitted effect of over 40% in size
How it was run: as §6

[20] = qHTS RealTime-Glo MT Cell Viability Assay in HEK293 cells - 0 hour (AID 1224880)
How it was run: as §5
On the % scale 0 is the no-effect control and ±100 the full control effect.

CCCCCCCCCCl
inactive: outcome [1] | outcome [2] | outcome [3] | Potency [4] | Potency [5] | activity change, positive = activation [6] 2.84% | outcome [7] | Potency [8] | outcome [9] | outcome [10] | Potency [11] | Potency [12] | outcome [13] | max response [14] -0.474% | outcome [15] | outcome [16] | outcome [17] | outcome [18] | Potency [19] | Potency [20]

CN(C)CCOCCO
inactive: outcome [1] | outcome [2] | outcome [3] | Potency [4] | Potency [5] | activity change, positive = activation [6] 6.59% | outcome [7] | Potency [8] | outcome [9] | outcome [10] | Potency [11] | outcome [13] | max response [14] -8.11% | outcome [15] | outcome [16] | outcome [17] | outcome [18] | Potency [19] | Potency [20]

CCC(C=O)CC
inactive: outcome [1] | outcome [2] | outcome [3] | Potency [4] | Potency [5] | activity change, positive = activation [6] 2.68% | outcome [7] | Potency [8] | outcome [9] | outcome [10] | Potency [11] | Potency [12] | max response [14] -5.72% | outcome [15] | outcome [16] | outcome [17] | outcome [18] | Potency [19] | Potency [20]

O=C1O[C@@H]2[C@@H](O)[C@H](O)O[C@@H]2[C@H]1O
inactive: outcome [1] | outcome [2] | outcome [3] | Potency [4] | Potency [5] | activity change, positive = activation [6] -1.02% | outcome [7] | Potency [8] | outcome [9] | outcome [10] | Potency [11] | Potency [12] | outcome [13] | max response [14] -0.399% | outcome [15] | outcome [16] | outcome [17] | outcome [18] | Potency [19]

CCO[Si](CCCS)(OCC)OCC
inactive: outcome [1] | outcome [2] | outcome [3] | Potency [4] | Potency [5] | activity change, positive = activation [6] 5.01% | outcome [7] | Potency [8] | outcome [9] | outcome [10] | Potency [11] | outcome [13] | max response [14] 16.1% | outcome [15] | outcome [16] | outcome [17] | outcome [18] | Potency [19] | Potency [20]

CC(=O)NCc1c(I)c(NC(C)=O)c(I)c(C(=O)O)c1I
inactive: outcome [1] | outcome [2] | outcome [3] | Potency [4] | Potency [5] | activity change, positive = activation [6] 6.18% [at 42.5 µM] | outcome [7] | Potency [8] | outcome [9] | outcome [10] | Potency [11] | Potency [12] | outcome [13] | max response [14] 3.65% | outcome [15] | outcome [17] | Potency [20]

C=C(C)C(=O)OCc1ccccc1
inactive: outcome [1] | outcome [2] | outcome [3] | Potency [4] | Potency [5] | activity change, positive = activation [6] 1.9% | outcome [7] | Potency [8] | outcome [9] | outcome [10] | Potency [11] | Potency [12] | max response [14] -7.63% | outcome [15] | outcome [16] | outcome [17] | outcome [18] | Potency [19]

O=S(O)(O)=S
inactive: activity change, negative = cytotoxicity [1] -1.07% [at 6.97 µM] | activation (H2AX phosphorylation) [2] 2.44% [at 14 µM] | activation [3] -1% [at 7.01 µM] | activity change, negative = cytotoxicity [4] 0.0189% [at 14 µM] | activity, negative = inhibition [5] 8.94% [at 8.39 µM] | activity change, positive = activation [6] 4.43% [at 8.39 µM] | activity change, negative = cytotoxicity [7] 4.23% [at 6.97 µM] | activity change, negative = cytotoxic [8] 0.732% [at 6.97 µM] | cytotoxicity [9] 0.0066% [at 6.97 µM] | activity change, negative = cytotoxic [10] 5.36% [at 6.97 µM] | cytotoxicity increase [11] -0.26% [at 6.97 µM] | viability change, negative = cytotoxic [13] 0.222% [at 6.97 µM] | max response [14] 0.994% | activity change [15] -0.341% [at 6.97 µM] | cytotoxicity increase [16] -0.212% [at 6.97 µM] | activity change, negative = cytotoxic [17] 5.2% [at 6.97 µM] | cytotoxicity [18] -1.5% [at 6.97 µM] | cytotoxicity increase [19] -1.37% [at 6.97 µM] | activity change, negative = cytotoxicity [20] 1.11% [at 6.97 µM]

Cc1cccc(C)c1OCC(C)N (configuration not stated)
inactive: outcome [1] | outcome [2] | outcome [3] | Potency [4] | Potency [5] | activity change, positive = activation [6] -2% [at 42.5 µM] | outcome [7] | Potency [8] | outcome [9] | outcome [10] | Potency [11] | outcome [13] | max response [14] 2.76% | outcome [15] | outcome [16] | outcome [17] | outcome [18] | Potency [19]

CC(C)CC(C)CC(C)CC(C)COC(=O)c1ccccc1C(=O)OCC(C)CC(C)CC(C)CC(C)C (configuration not stated)
inactive: outcome [1] | outcome [2] | outcome [3] | Potency [4] | Potency [5] | activity change, positive = activation [6] -6.15% | outcome [7] | Potency [8] | outcome [9] | outcome [10] | Potency [11] | Potency [12] | outcome [13] | max response [14] 4.21% | outcome [15] | outcome [16] | outcome [17] | outcome [18] | Potency [19] | Potency [20]

C[Si](C)(C)C
inactive: outcome [1] | outcome [2] | outcome [3] | Potency [4] | Potency [5] | activity change, positive = activation [6] -1.98% | outcome [7] | Potency [8] | outcome [9] | outcome [10] | Potency [11] | Potency [12] | outcome [13] | max response [14] 7.29% | outcome [15] | outcome [16] | outcome [17] | outcome [18] | Potency [19] | Potency [20]

C=C(C)C1CCC(C)(O)CC1 (configuration not stated)
inactive: outcome [1] | outcome [2] | outcome [3] | Potency [4] | outcome [7] | Potency [8] | outcome [9] | outcome [10] | Potency [11] | Potency [12] | max response [14] 2.04% | outcome [15] | outcome [16] | outcome [17] | outcome [18] | Potency [19] | Potency [20]

CC(C)(C)c1nnc(NS(=O)(=O)c2ccc(N)cc2)s1
inactive: outcome [1] | outcome [2] | outcome [3] | Potency [4] | outcome [7] | Potency [8] | outcome [9] | outcome [10] | Potency [11] | Potency [12] | outcome [13] | max response [14] 2.09% | outcome [15] | outcome [16] | outcome [17] | outcome [18] | Potency [19]
